Test results as given in PubChem BioAssay (NCI).
About 79,000 compounds went through this panel and 15% of them were active in at least one assay; those are over-represented in the sample as a whole. Unmarked numbers belong to inactive results. Active and inactive are the calls of the source. Cut-off read from the data, not from the text of the source: active = growth inhibition above about 70%; inactive = the rest.

Assay: NCI Yeast Anticancer Drug Screen. Data for the mec2-1 strain (AID 157)
Conditions: S. cerevisiae mec2-1 strain, at 50.0 µM (retest, dose inferred, filed as 5.0), hits give high values
Procedure, shortened: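 Test agents were screened against the mec2-1 yeast strain, with defined DNA repair or cell cycle alteration. Growth was scored as inhibition against vehicle-only controls.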

SMILES	growth inhibition
CCCCCCCCCCCCCC(=O)CC(=O)c1c(O)cccc1O	-1%
Cc1ccc(NC(=S)SCc2ccco2)cc1Cl	99% (active)
Cc1nc(N)nn1C	-2%
Cc1cccc(O)c(=O)c1	99% (active)
O=C1C=CC(=O)N1c1ccc(-c2nc3ccccc3o2)cc1	91% (active)
NC1=NC(c2ccccc2)CC(c2cc(Cl)cc(Br)c2O)=N1 (configuration not stated)	19%
CCCCCCCCCCCc1ccn[nH]1	99% (active)
CC(=O)Oc1c(-c2ccccc2)cc([N+](=O)[O-])cc1[N+](=O)[O-]	93% (active)
COc1cccc2c1C1c3ccccc3Sc3cccc(c31)O2 (configuration not stated)	3%
O=C1CC(O)C=C1Nc1ccc(Cl)cc1 (configuration not stated)	29%
C=CCNC(=S)N/N=C(/c1ccccn1)C(C)C	36%
CCCCCCCCCCCCCCCC[N+](C)(C)c1ccccc1	99% (active)
O=C(NC(OCc1ccccc1)(C(F)(F)F)C(F)(F)F)OCc1ccccc1	92% (active)
Cc1cc2oc3c(ccc(=O)n3C)c(=O)c2c(C)c1Cl	23%
COc1cc2c(cc1OC)C(=O)C(C)(c1ccccc1)NC2 (configuration not stated)	42%
CCC(C)NCCNc1cc(OC)cc2cccnc12 (configuration not stated)	0%
CN(C)CCCN=c1c2ccccc2n(O)c2ccccc12	-19%
N#CCc1ccccc1-c1cccc2ccccc12	44%
CN=C1NS(=O)(=O)c2ccccc21	1%
COc1cc(CSc2ccc(O)cc2)cc(OC)c1OC	-16%
CN(C)CCCNc1c2ccccc2nc2cccc([N+](=O)[O-])c12	99% (active)
CCCCCCCCCCCCCCCc1ncc(C)[nH]1	99% (active)
